Screening data deposited in PubChem by National Center for Advancing Translational Sciences (NCATS).
Rows were chosen to be rich in hits. Some 3.2% of all compounds tested hit in one or more screens of this group.
GLP1R cytotox – qHTS of GLP-1 Receptor Inverse Agonists: Cytotox Screen | HEK293 cAMP-luciferase reporter cells, luminescence, 24 h | 410,000 compounds, 0.13% hits | Potency, µM (highest dose often 38.3 µM), for inactives: top-dose activity change, negative = inhibition, actives largely listed as inhibitors | AID 624418, 2012;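 further: loss of luciferase light is scored as toxicity; on the % scale 0 is the no-effect control and ±100 the full control effect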
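1536-well qHTS counterscreen of the MLSMR; 200 cells/uL, 12 h pre-incubation, 23 nL cpd, 24 h at 37 deg C 5% CO2, luciferase detection reagent, 12 min RT, luminescence. Inhibition = undesired.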
ClpP mod – qHTS Assay for Activators of ClpP. ATP-dependent Clp protease proteolytic subunit (Bacillus subtilis (strain 168)), P80244. purified B. subtilis ClpP, FRET peptide cleavage, 20 min. Potency, µM (highest dose often 57.5 µM), without a hit: top-dose activity change, negative = active. 340,000 compounds, 1.9% hits. AID 651965, 2013; active means well fitted falling curve with a large enough effect; inconclusive means small, poorly fitted or top-dose-only effect; inactive means no such curve, though single readings can be large or run the other way; further: the source files actives as falling curves though it sought activators and does not explain the sign; nearly all actives have a fitted effect of over 65% in size
Target sequence (P80244 whole entry, looked up): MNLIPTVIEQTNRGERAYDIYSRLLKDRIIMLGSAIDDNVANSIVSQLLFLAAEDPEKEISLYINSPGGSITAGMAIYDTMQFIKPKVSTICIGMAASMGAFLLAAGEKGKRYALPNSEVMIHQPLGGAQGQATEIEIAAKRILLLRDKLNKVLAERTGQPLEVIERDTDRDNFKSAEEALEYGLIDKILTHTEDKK
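ClpP 10 microg/mL final, pH 8 Tris/KCl buffer with BSA, glycerol, Tween-20; compound pinned in; FRET-FV substrate; RT 20 min; Ex320/Em430; ΔFRET vs ADEP 5.8 microM, DMSO, no enzyme.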
GLP-1R inv ag – qHTS of GLP-1 Receptor Inverse Agonists (Inhibition Mode) | Glucagon-like peptide 1 receptor (Homo sapiens), P43220 | 410,000 compounds, 1.6% hits | Potency, µM (doses to about 38.3 µM), inactives show top-dose activity change, negative = inhibition, usual class: inhibitors | HEK293 GLP-1R CRE-luciferase, luminescence, 24 h; GLP-1R form is constitutively active; further: on the % scale 0 is the no-effect control and ±100 the full control effect; nearly all actives have a fitted effect of over 55% in size
Target sequence (P43220 whole entry, looked up): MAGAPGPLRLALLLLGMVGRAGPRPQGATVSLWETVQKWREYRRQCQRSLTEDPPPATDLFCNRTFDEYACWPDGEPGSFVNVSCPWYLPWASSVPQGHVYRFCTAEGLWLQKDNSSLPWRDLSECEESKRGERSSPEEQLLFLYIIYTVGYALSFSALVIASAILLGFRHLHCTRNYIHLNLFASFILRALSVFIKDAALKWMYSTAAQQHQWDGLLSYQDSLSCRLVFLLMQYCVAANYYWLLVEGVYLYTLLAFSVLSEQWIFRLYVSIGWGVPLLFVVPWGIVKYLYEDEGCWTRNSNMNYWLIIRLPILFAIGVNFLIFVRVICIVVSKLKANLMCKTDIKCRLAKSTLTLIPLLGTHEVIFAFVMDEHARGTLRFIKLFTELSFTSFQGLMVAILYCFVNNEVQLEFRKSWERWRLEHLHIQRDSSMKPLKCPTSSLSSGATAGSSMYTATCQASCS
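qHTS in 1536-well format: reporter HEK293 cells expressing constitutive GLP-1R activity in DMEM + 10% Nu serum, 24 hr with compounds at 37 deg C, luminescence read after 12 min with detection reagent.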
GLP1R ag – qHTS of GLP-1 Receptor Agonists; 380,000 compounds, 0.007% hits; Glucagon-like peptide 1 receptor (Homo sapiens), P43220; AID 624172, 2012; HEK293 GLP-1R CRE-luciferase, luminescence, 4-6 h; cells express a hypersensitive GLP-1R form; Potency, µM (doses to about 45.6 µM), inactives show top-dose activation, most hits filed as activators; further: % of control where 0% means no effect
* hit, by the source's call; ? = inconclusive; . = not tested or not shown; [ ] = remark or other dose. Unless noted, the call rests on the fitted dose curve; in most records, active means well fitted curve in the direction sought with a large enough effect; inconclusive means small, poorly fitted or top-dose-only effect, or another doubt; inactive means no such curve, though single readings can be large; an effect the other way counts as inactive or inconclusive. Potency means the concentration at half of the fitted maximal effect.

SMILES	GLP1R cytotox	ClpP mod	GLP-1R inv ag	GLP1R ag
Cc1cccc(N=C2NN=C(c3ccccc3F)CS2)c1C	0%	.	?	5%
Cc1ccccc1-c1nnc(SCC(=O)N2CCCCC2)o1	-5%	2%	3%	.
COc1ccccc1-c1noc(-c2ccc(N3CCN(c4ccccc4)CC3)c([N+](=O)[O-])c2)n1	6%	3%	13%	.
CCC(C)NC(=O)c1cc(-c2cccs2)nc2ccccc12 (stereo not drawn)	-2%	.	?	26%
CC(=O)c1ccc(S(=O)(=O)N2CCN(c3nc(-c4ccccc4)nc4ccccc34)CC2)cc1	.	-12%	.	.
COc1cccc(C(=O)Nc2cccc(-c3cn4ccsc4n3)c2)c1OC	-13%	0%	3%	.
N#CCCN(C(=O)CCl)c1cccc(Cl)c1	-13%	1%	2.2µM*	-5%
COCCn1c(SCC(=O)NNC(=O)c2ccccc2)nc2ccccc2c1=O	-8%	28µM*	-3%	9%
Cc1cc(N2CCCCC2)nc2ccc(NC(=O)CCC(=O)NCCC(C)C)cc12	-9%	16µM*	0%	9%
Cc1c(O)ccc2c3c(c(=O)oc12)CCCC3	209%	25µM*	19%	20%
Cc1ccccc1OC(=O)CSc1nnc(-c2ccc(F)cc2)o1	-2%	1%	5%	.
COC(=O)c1ccccc1NC(=O)C(CCS(C)(=O)=O)NC(C)=O (stereo not drawn)	17%	28µM*	-4%	-9%
CCN(CC)C(=O)[C@H]1CC(CC(=O)NCCC2=CCCCC2)C(=O)N2CCc3c([nH]c4ccc(OC)cc34)[C@]12C (stereo partly drawn)	1%	-2%	?	-1%
COc1ccc(/C=C/C(=O)C2(O)CCCCC2)cc1	?	.	10µM*	6%
O=C(NCc1ccco1)C(c1cccs1)N(C(=O)C1COc2ccccc2O1)c1cccc(O)c1 (stereo not drawn)	-18%	1%	11µM*	-21%
COc1ccccc1NC(=O)Cn1c(=O)n(CCc2ccccc2)c(=O)c2sc3ccccc3c21	11%	-19%	16%	1%
C[C@H](c1ccccc1)N1C[C@H](COCc2ccccc2)Oc2cc(N3CC[C@H](O)C3)ccc2S1(=O)=O	-6%	-20%	10µM*	4%
COc1ccc(NC(=O)N2CCN(C(=O)C(Cc3ccc(F)cc3)NC(C)=O)CC2)cc1 (stereo not drawn)	-1%[7.66 µM]	32µM*	9%[7.66 µM]	1%
Cn1cnc(S(=O)(=O)N2CCC(C(=O)N3CCN(c4ccccc4F)CC3)CC2)c1	-7%	3%	6%	.
O=C(CSc1nc(=O)n(CCN2CCOCC2)c2c1CCC2)Nc1ccc(F)cc1F	2%	-7%	8%	.
O=c1[nH]c2cc3c(cc2cc1CN(CCc1ccccc1)Cc1nnnn1CC1CCCO1)OCO3 (stereo not drawn)	-15%	25µM*	0%	-9%
CCOc1ccc(C(=O)Nc2ccc(S(=O)(=O)N3CCCCC3c3cccnc3)cc2)cc1 (stereo not drawn)	-25%	?	?	.
Cc1cc(C)cc(N2CCn3c2nc2c3c(=O)n(CCCc3ccccc3)c(=O)n2C)c1	0%	?	-1%	.
CC1=C(c2ccc(C)cc2)S(=O)(=O)NC1=NCc1ccccc1Cl	-7%	1%	?	.
O=C(CSCc1ccc(Cl)c(Cl)c1)Nc1c[nH]c(=O)[nH]c1=O	3%	13µM*	14%	-11%
SMILES	GLP1R cytotox	ClpP mod	GLP-1R inv ag	GLP1R ag
Cc1nn(-c2ccccc2)c2c1N(CC(=O)N1CCN(c3cccc(Cl)c3)CC1)C(=O)CS2	3%	-3%	3%	.
c1ccc(Oc2nc(Oc3ccccc3)nc(N3CCOCC3)n2)cc1	5%	-13%	7.9µM*	-1%
Cc1nn(C)c(C)c1NC(=O)c1cc2nc(-c3ccco3)cc(C(F)(F)F)n2n1	-21%	.	46%	25%
COc1ccc(-c2nc(C#N)c(N3CCc4ccccc4C3)o2)cc1OC	20%	?	2%	?
Cc1cc(CN(C)C(=O)c2cc(COc3ccc(C)c(C)c3)on2)on1	23%	-1%	?	1%
CCN(CC)CC#CCOC(c1ccccc1)c1ccccc1	-27%	.	5.6µM*	11%
Cc1ccc(C(=O)C[n+]2ccc(-c3nnc4n3CCC4)cc2)cc1	19%	11µM*	24%	17%
COc1ccccc1C(=O)Nc1ccc(N2CCN(Cc3ccccc3)CC2)cc1	-7%	1%	11µM*	-2%
CCc1ccccc1N1C(=O)N(CC(=O)c2ccc(Cl)cc2)c2ccccc2S1(=O)=O	11%	0%	-20%	-2%
CC(=O)NC(Cc1cccc(C)c1)C(=O)NC1CCN(c2ncccc2[N+](=O)[O-])CC1 (stereo not drawn)	5%	16µM*	-5%	2%
CCCCCCCCNC(=O)/C(C#N)=C/c1ccc2c(c1)OCCO2	4%	9%	-17%	6%
CSc1nc2ncc3c(n2n1)CC1c2ccccc2CCN1C3=O (stereo not drawn)	198%	28µM*	3%	5%
O=C(CN(c1ccc(Cl)c(C(F)(F)F)c1)S(=O)(=O)c1ccccc1)N/N=C/c1cccc2c1OCCO2	9%	22µM*	-15%	-1%
CN1C(=O)C(CC(=O)Nc2ccc(F)cc2)N(Cc2cccs2)C1=S (stereo not drawn)	-24%	.	?	9%
O=S(=O)(Nc1cccc(-c2cn3cccnc3n2)c1)c1ccc(-c2ccccc2)cc1	61%	28µM*	0%	1%
CC(=O)c1cc(C(=O)NC2CCCc3c2cnn3-c2cc(C)cc(C)c2)[nH]n1 (stereo not drawn)	0%	32µM*	-7%	2%
O=C1c2ccccc2C2(c3ccccc3)N1CCN2C(=O)C(Cl)(Cl)Cl (stereo not drawn)	-4%	-1%	?	13%
COc1ccccc1C1C=C(c2ccc(F)cc2)Nc2nc(-c3ccc(Cl)cc3)nn21 (stereo not drawn)	250%	-7%	?	.
COc1ccc(NC(=O)c2oc3ccccc3c2NC(=O)Cc2ccc(F)cc2)c(OC)c1	-1%	4%	4%	-2%
CCc1ccc(NC(=O)CSc2nc(=O)n3cc(C)ccc3n2)cc1	-11%	25µM*	60%	9%
O=c1c2[nH]c3ccccc3c2ncn1Cc1ccncc1	-7%	?	23%	9%
Cn1c(-n2cccc2)c(-c2c(-c3ccc(F)cc3)[nH]c3c2c(=O)n(C)c(=O)n3C)c(=O)n(C)c1=O	-9%	0%	5%	.
CC(C)(C)NC(=O)CN(C(=O)c1ccc(CN2CCOCC2)o1)c1ccc2c(c1)OCCO2	7%	13µM*	6%	1%
O=C(OCc1cccc(C(F)(F)F)c1)c1cc([N+](=O)[O-])ccc1N1CCOCC1	-9%	1%	10µM*	23%
COc1ccc(C2CC(=O)c3cnc4c(-c5ccccc5)c(C)nn4c3C2)cc1OC (stereo not drawn)	-2%	-9%	8%	0%
O=C(Cc1c[nH]c2ccccc12)OCC(=O)c1ccccc1	1%	0%	13µM*	2%
